In all, about 5,500 compounds went through this assay and about 2,000 (36%) were called active. Not shown: some 18% with an inconclusive outcome. The list shows a part of the results. Unmarked numbers belong to inactive results. No stated cut-off is given here; in the data, active means normalized growth mostly below about 0.91 (no sharp cut-off); inconclusive means no clear call, values can overlap the other calls; inactive means mostly above about 0.92.
Experiment: chemical genetic growth profiling, strain panel (AID 1159580);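 further: tested at 20 µM; growth read once vehicle control cultures reached saturation at 30 °C; 1 = growth at the plate median or of vehicle wells; lower values mean less growth of the strain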
Details: S. cerevisiae deletion strains, growth OD
[1] = locus YAL013W, strain DEP1, active compounds read low
[2] = locus YBR229C, strain ROT2, active compounds read low
[3] = locus YDL101C, strain DUN1, active compounds read low
[4] = locus YDR150W, strain NUM1, active compounds read low
[5] = locus YEL061C, strain CIN8, active compounds read low
[6] = locus YGR078C, strain PAC10, active compounds read low
[7] = locus YGR229C, strain SMI1, active compounds read low
[8] = locus YHR030C, strain SLT2, active compounds read low
[9] = locus YHR087W, strain rtc3, active compounds read low
[10] = locus YJL187C, strain SWE1, active compounds read low
[11] = locus YJR043C, strain POL32, active compounds read low
[12] = locus YJR075W, strain HOC1, active compounds read low
[13] = locus YKL190W, strain CNB1, active compounds read low
[14] = locus YLR039C, strain RIC1, active compounds read low
[15] = locus YLR058C, strain SHM2 (second series), active compounds read low
[16] = locus YLR085C, strain ARP6, active compounds read low
[17] = locus YLR262C, strain YPT6, active compounds read low
[18] = locus YML094W, strain GIM5, active compounds read low
[19] = locus YMR219W, strain ESC1, active compounds read low
[20] = locus YMR263W, strain SAP30, active compounds read low
[21] = locus YNL153C, strain GIM3, active compounds read low
[22] = locus YNL298W, strain CLA4 (second series), active compounds read low
[23] = locus YNL322C, strain KRE1, active compounds read low
[24] = locus YNR030W, strain Alg12, active compounds read low
[25] = locus YPL055C, strain LGE1, active compounds read low
[26] = locus YPL241C, strain CIN2, active compounds read low
[27] = locus YPR135W, strain CTF4, active compounds read low
[28] = locus YMR307W, strain GAS1, active compounds read low

Question: For `O=c1[nH]c2cccnc2[nH]c1=O`, which normalized growth [1] is on record?
Answer: 0.999

Question: What about the normalized growth [2] of the same compound?
Answer: 1.02

Question: What about the normalized growth [3] of the same compound?
Answer: 1.01

Question: And the normalized growth [4]?
Answer: 0.995

Question: What about the normalized growth [5] of the same compound?
Answer: 1

Question: What about the normalized growth [6] of the same compound?
Answer: 1.01

Question: And the normalized growth [7]?
Answer: 0.997

Question: What about the normalized growth [8] of the same compound?
Answer: 1.03

Question: What about the normalized growth [9] of the same compound?
Answer: 1

Question: What about the normalized growth [10] of the same compound?
Answer: 0.992

Question: What about the normalized growth [11] of the same compound?
Answer: 1.01

Question: What about the normalized growth [12] of the same compound?
Answer: 0.969

Question: What about the normalized growth [13] of the same compound?
Answer: 0.995

Question: And the normalized growth [14]?
Answer: 1

Question: And the normalized growth [15]?
Answer: 1

Question: And the normalized growth [16]?
Answer: 1.01

Question: And the normalized growth [17]?
Answer: 0.979

Question: What about the normalized growth [18] of the same compound?
Answer: 1.02

Question: What about the normalized growth [19] of the same compound?
Answer: 1.03

Question: And the normalized growth [20]?
Answer: 1.01

Question: And the normalized growth [21]?
Answer: 1.04

Question: What about the normalized growth [22] of the same compound?
Answer: 1.04

Question: What about the normalized growth [23] of the same compound?
Answer: 0.998

Question: What about the normalized growth [24] of the same compound?
Answer: 1.01

Question: And the normalized growth [25]?
Answer: 0.965

Question: What about the normalized growth [26] of the same compound?
Answer: 1.01

Question: What about the normalized growth [27] of the same compound?
Answer: 1.06

Question: For `CCCCCCCc1c(O)c2ccccc2[nH]c1=O`, which normalized growth [1] is on record?
Answer: 1.01

Question: And the normalized growth [2]?
Answer: 0.998

Question: What about the normalized growth (locus YCL061C, strain MRC1, active compounds read low) of the same compound?
Answer: 1.01

Question: What about the normalized growth [3] of the same compound?
Answer: 1

Question: And the normalized growth [4]?
Answer: 0.962

Question: And the normalized growth [5]?
Answer: 1.01

Question: What about the normalized growth [6] of the same compound?
Answer: 1

Question: And the normalized growth [7]?
Answer: 1.01

Question: And the normalized growth [8]?
Answer: 0.989

Question: What about the normalized growth [9] of the same compound?
Answer: 1

Question: What about the normalized growth [10] of the same compound?
Answer: 1

Question: And the normalized growth [11]?
Answer: 1

Question: And the normalized growth [12]?
Answer: 1

Question: What about the normalized growth [13] of the same compound?
Answer: 1.01

Question: And the normalized growth [14]?
Answer: 1.01

Question: What about the normalized growth [15] of the same compound?
Answer: 1.01

Question: And the normalized growth [16]?
Answer: 1.01

Question: And the normalized growth [17]?
Answer: 1.02

Question: What about the normalized growth [18] of the same compound?
Answer: 1.01

Question: And the normalized growth [19]?
Answer: 1.02

Question: What about the normalized growth [20] of the same compound?
Answer: 1.01

Question: What about the normalized growth [28] of the same compound?
Answer: 0.961

Question: What about the normalized growth (locus YNL128W, strain TEP1, active compounds read low) of the same compound?
Answer: 1.01

Question: And the normalized growth [21]?
Answer: 1.01

Question: What about the normalized growth [22] of the same compound?
Answer: 1.03

Question: And the normalized growth [23]?
Answer: 0.997

Question: What about the normalized growth [24] of the same compound?
Answer: 1.02

Question: And the normalized growth [25]?
Answer: 1.02

Question: What about the normalized growth [26] of the same compound?
Answer: 1.02

Question: What about the normalized growth [27] of the same compound?
Answer: 1.07

Question: Which normalized growth (locus YAL040C, strain CLN3, active compounds read low) does the source give for `O=c1[nH]c2ccccc2c2ccccc12` here?
Answer: 1.04

Question: And the normalized growth (locus YCL061C, strain MRC1 (second series), active compounds read low)?
Answer: 1

Question: What about the normalized growth [4] of the same compound?
Answer: 0.983

Question: What about the normalized growth (locus YDR363W, strain ESC2, active compounds read low) of the same compound?
Answer: 1.01

Question: What about the normalized growth (locus YER002W, strain NOP16, active compounds read low) of the same compound?
Answer: 0.987

Question: And the normalized growth [28]?
Answer: 0.979

Question: What about the normalized growth [21] of the same compound?
Answer: 0.779 (active)

Question: And the normalized growth (locus YNL175C, strain NOP13, active compounds read low)?
Answer: 0.975

Question: What about the normalized growth (locus YNL197C, strain WHI3, active compounds read low) of the same compound?
Answer: 0.967

Question: And the normalized growth (locus YNL224C, strain SQS1, active compounds read low)?
Answer: 1.01

Question: What about the normalized growth [23] of the same compound?
Answer: 0.983

Question: What about the normalized growth (locus YOR083W, strain WHI5 (second series), active compounds read low) of the same compound?
Answer: 0.945

Question: Which normalized growth [8] does the source give for `CC1(C)C2CCC1(C)C(O)C2` (configuration not stated) here?
Answer: 0.98

Question: And the normalized growth (locus YHR079C, strain IRE1, active compounds read low)?
Answer: 0.981

Question: What about the normalized growth (locus YJL095W, strain BCK1, active compounds read low) of the same compound?
Answer: 0.999

Question: And the normalized growth (locus YJR066W, strain TOR1, active compounds read low)?
Answer: 0.923

Question: What about the normalized growth (locus YLR113W, strain HOG1, active compounds read low) of the same compound?
Answer: 0.991

Question: And the normalized growth (locus YNL183C, strain NPR1, active compounds read low)?
Answer: 0.947

Question: And the normalized growth (locus YOR231W, strain MKK1, active compounds read low)?
Answer: 0.992

Question: And the normalized growth (locus YPL256C, strain CLN2, active compounds read low)?
Answer: 0.993

— PubChem BioAssay AID1159580 (chemical genetic matrix, 2015)
